High-throughput results from PubChem BioAssay.
MCF10A rereplic: A quantitative high throughput screen for small molecules that induce DNA re-replication in MCF 10a normal breast cells. AID 624296, 2012. MCF 10A DNA re-replication, Hoechst nuclear intensity, 48 h. hit rate 2.9% among 350,000. Potency, µM (highest dose often 46.1 µM), for inactives: at the top dose activity, positive = re-replication, hits mostly activators; note: % of control where 0% means no effect; nearly all actives have a fitted effect of over 50% in size
KB-3-1 tox: qHTS assay for MDR1-selective chemotherapeutics: Primary screen using the parental adenocarcinoma cell KB-3-1; KB-3-1 viability, CellTiter-Glo ATP luminescence, 72 h; Potency, µM (titrated, usually from 46.1 µM), hits mostly cytotoxic; hit rate 1.4% among 400,000; AID 1347075, 2019; note: % is set by controls: 0 for no effect and ±100 for the full control effect; nearly all actives have a fitted effect of over 60% in size
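72 h, 37 °C compound treatment of KB-3-1 parental cells; CellTiter-Glo added, 10 min, luminescence read. Data corrected against DMSO-only plates and normalized before curve fitting.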
PINK1 expr mod: A Quantitative High throughput Screen to Identify Chemical Modulators of PINK1 Expression. PINK1 immunofluorescence, high-content cytometry, 24 h. Potency, µM (series often up to 76.6 µM), without a hit: at the highest dose activation (PINK1 increase), actives largely listed as activators. hit rate 0.2% among 410,000. AID 624263, 2012; active = well fitted activation curve with a large enough effect; inconclusive = small, poorly fitted or top-dose-only effect; cell line not stated here; note: % of control where 0% means no effect; nearly all actives have a fitted effect of over 65% in size
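A stable cell line was treated with compounds at 5 concentrations for 24 hours, with CCCP as control. PINK1 levels and mitochondrial localization were measured by immunofluorescence with mitochondrial, cell and nuclear markers after fixation, read by laser-scanning cytometry.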
SW480 rerep: A quantitative high throughput screen for small molecules that induce DNA re-replication in SW480 colon adenocarcinoma cells | SW480 DNA re-replication, Hoechst DNA content imaging, 48 h | Potency, µM (highest dose often 46.1 µM), without a hit: top-dose re-replication activation, hits mostly activators | hit rate 1.8% among 340,000; note: % of control where 0% means no effect; nearly all actives have a fitted effect of over 55% in size
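250 cells/well; 23 nL cpd via pin tool; 48 hr, 37 C, 5% CO2; Hoechst 40 min; imager read of total nuclear intensity, ex 405/em 500-530 nm.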
KB-V1 cytotox: qHTS assay for MDR1-selective chemotherapeutics: Primary screen using the drug-selected MDR subline cells KB-V1. Potency, µM (titrated, usually from 46.1 µM), usual class: cytotoxic. hit rate 3.4% among 400,000. KB-V1 MDR cells viability, CellTiter-Glo, 72 h; note: % is set by controls: 0 for no effect and ±100 for the full control effect; nearly all actives have a fitted effect of over 60% in size
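KB-V1 MDR subline cells in DMEM (phenol-red free, 10% FBS) exposed to compounds in qHTS concentration series for 72 h at 37 degrees C. Viability read by CellTiter-Glo luminescence; concentration-effect curves fitted after normalization and correction.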
* hit, by the source's call; i = inactive; u = inconclusive; x = not tested or not shown; [ ] = another dose, or the depositor's remark. In the library only some 6.7% were active in any assay of this set; here they are far more common. Unless noted, calls come from the whole dose curve; as a rule, active = well fitted curve in the direction sought with a large enough effect; inconclusive = small, poorly fitted or top-dose-only effect, or another doubt; inactive = no such curve, though single readings can be large; an effect the other way counts as inactive or inconclusive. Potency is the fitted concentration of half-maximal effect.

SMILES	MCF10A rereplic	KB-3-1 tox	PINK1 expr mod	SW480 rerep	KB-V1 cytotox
COc1cccc(NC(=O)Cn2c(=O)ccc3cc(S(=O)(=O)N4CCC(C)CC4)ccc32)c1	x	i	-4.7%	x	u
C[C@H]1c2cccc(O)c2C(=O)C2C(=O)C3(O)C(=O)C(C(N)=O)C(=O)[C@@H](N(C)C)[C@@H]3[C@@H](O)[C@@H]21 (some centres not stated)	-3.9%	i	7.4%	6.31µM*	i
Cc1nc(N2N=C(c3ccc(Cl)cc3)CC2c2ccco2)sc1C(=O)N(C)C (configuration not stated)	23.1µM*	i	3.7%	18.4µM*	u
O=C(NCCc1ccc(Cl)cc1)c1ccc2c(c1)N(Cc1ccc(Cl)cc1)C(=O)CS2	x	i	0.1%	x	i
Cc1c(C)n(CC(O)CN2CCCCCC2)c2ccccc12 (configuration not stated)	1.9%	i	-1.2%	0.7%	i
CCOCCCNC(=O)C1CCCN(Cc2nc(-c3ccc(CC)cc3)oc2C)C1 (configuration not stated)	x	i	0.6%	x	i
COc1cc2ccccc2cc1C(=O)N1CCCC(C(F)(F)F)C1 (configuration not stated)	-4.5%	i	-1.0%	-5.8%	14.6µM*
Cc1ccc2nc(-c3cccc(Br)c3)cc(C(=O)NCC3CCCO3)c2c1 (configuration not stated)	25.9µM*	i	3.0%	21.2%	i
CN=C1SC(CC(=O)Nc2ccc(F)cc2F)C(=O)N1/N=C/c1ccc(OC(F)F)c(OC)c1 (configuration not stated)	4.61µM*	i	1.7%	23.8%	i
O=C(CNc1ccc2ccccc2c1)N/N=C/c1cc2ccccc2nc1Cl	18.4µM*	i	4.8%	-2.4%	i
CC(=O)N(Cc1ccc(Br)cc1)c1ccccc1C(=O)O	-2.5%	i	-1.0%	2.59µM*	i
CN1CCN(c2ccc(-c3ccc4ccccc4n3)cc2)CC1	13µM*	i	0.5%	u	11.6µM*
COc1ccc(C)cc1NC(=O)C1CCC(CNS(=O)(=O)c2ccc3c(c2)CCCC(=O)N3)CC1 (configuration not stated)	x	x	1.7%	x	x
CC(OC(=O)CCCC(=O)Nc1ccccc1)C(=O)c1ccccc1 (configuration not stated)	-4.2%	i	-0.6%	-2.2%	i
CCN1CCN(Cc2ccc(NC(=O)c3cc(NC(=O)N4CCNC4=O)cc(OC)c3)cc2C(F)(F)F)CC1	0.4%	u	-1.0%	u	u
CC[N+](C)(C)c1ccc(/C=C/c2ccc3ccccc3n2)cc1	x	2.91µM*	5.01µM*	x	i
CCN(CC)c1c([N+](=O)[O-])ncn1C	1.3%	i	0.0%	-4.0%	i
Cc1nc(C)n(CCNS(=O)(=O)c2ccc(C)c(C)c2)n1	-13.9%	i	1.8%	-10.2%	i
CCOc1cc(/C=C2\N=C(C)OC2=O)cc(Br)c1OCC(=O)OC	9.2µM*	i	0.6%[38.3 µM]	11.6µM*	i
Cc1occc1C(=O)Nc1cccc(-c2nc(CNC(=O)c3ccc(N4CCCCC4)cc3)c(C)o2)c1	x	x	0.7%	x	x
COc1ccc(S(=O)(=O)N(C)[C@H]2C[C@H]3c4cc(Oc5ccccc5C)ccc4CCN3C(=O)[C@H]2[C@H](C)O)cc1	x	i	2.1%	x	i
Oc1cccc(C2c3[nH]c4ccccc4c3CCN2Cc2ccc3c(c2)CCO3)c1 (configuration not stated)	16.4µM*	20.6µM*	0.0%	u	18.4µM*
O=C(CSc1nc(=O)[nH]c2c1CCCC2)NCc1ccc(F)cc1	x	x	-0.1%	x	x
OC(Cc1cccnc1)(c1ccccc1)c1ccccc1	-0.5%	u	-2.5%	1.1%	18.4µM*
c1ccc(-c2nnc(CN3CCCc4ccccc43)o2)cc1	27.9%	i	2.3%	19.7%	i
SMILES	MCF10A rereplic	KB-3-1 tox	PINK1 expr mod	SW480 rerep	KB-V1 cytotox
CCc1cc(C(=O)NCC2Cc3cc(C)cc(-c4cc(C(C)=O)ccc4F)c3O2)n(C)n1 (configuration not stated)	x	x	2.1%	x	x
Cc1sc2ncnc(SCc3ccco3)c2c1C	14.6µM*	i	2.2%	-3.5%	i
CN(C)C(=O)c1ccc(-c2ccc3ncnc(N4CCC(C(=O)O)CC4)c3c2)cc1	x	x	1.1%	x	x
COc1ccc(-c2ccnc(-c3ccncc3)n2)cc1	17.1%	u	7.2%	20.6µM*	i
Fc1ccc(COc2ccccc2CNCc2ccncc2)cc1	11.8%	i	-0.2%	-5.1%	u
Cc1csc(NC(=O)c2cc(-c3ccccc3)nc3ccccc23)n1	u	u	u	-47.3%	2.31µM*
Cc1noc(NS(=O)(=O)c2ccc(N/C=C\C(=O)c3ccc4c(c3)OCO4)cc2)c1C	5.8µM*	i	u	6.6%	i
COc1ccc(N(CC(=O)Nc2cc(Cl)ccc2C)S(=O)(=O)c2c(C)n[nH]c2C)cc1	-4.5%	9.2µM*	4.2%	-0.7%	i
O=C(OCc1cnc(Cl)s1)c1ccccc1Cl	-1.1%	i	1.1%	-3.6%	i
O=C(COC(=O)c1ccccc1)Nc1ccccc1Br	-3.1%	i	4.8%	0.4%	i
O=C(Cc1ccc(Cl)cc1)Nc1ccc(-c2cc3ccccc3oc2=O)c(Cl)c1	2.31µM*	1.3µM*	6.0%	7.31µM*	2.31µM*
CCC(=O)N1CCc2cc(S(=O)(=O)NC(Cc3ccccc3)C(=O)NCc3ccc(F)cc3)ccc21 (configuration not stated)	x	i	-1.1%	x	i
CCc1nn(Cc2cccc(F)c2)c(=O)c2cc3cc(C)ccc3n12	x	i	0.7%	x	i
CCC(=O)NC(c1ccccc1OC)c1ccc2cccnc2c1O (configuration not stated)	6.9%	10.3µM*	1.6%[38.3 µM]	1.8%	u
CC[n+]1ccccc1/C=C/c1ccc(N(C)C)cc1	u	1.3µM*	u	-4.0%	i
N#Cc1ccccc1NC(=O)CNc1ccccc1N1CCCCC1	u	i	2.4%	-0.5%	20.6µM*
Oc1ccccc1-n1c(-c2ccccc2)ccc1-c1ccccc1	20.6µM*	i	11.2%	14.0%	i
C=CCn1c(-c2cc(OC)c(OC)c(OC)c2)n[nH]c1=S	-18.2%	i	2.9%[38.3 µM]	-3.6%	u
O=C(NNC(=O)c1ccccc1Br)c1ccc(SCC2CCCO2)c([N+](=O)[O-])c1 (configuration not stated)	u	i	-1.3%[38.3 µM]	0.8%	23.1µM*
CC(OC(=O)/C=C/c1ccc2ccccc2n1)C(=O)N(C)c1ccccc1 (configuration not stated)	-0.8%	u	0.9%	1.7%	u
Cc1ccc(NCc2nnc(SCC(=O)N3c4ccccc4Sc4ccccc43)o2)c(C)c1	-1.1%	i	0.3%	-126.8%	6.51µM*
